Rab9 promoter act: qHTS Assay for Rab9 Promoter Activators; Huh7 Rab9 promoter-luciferase reporter, luminescence, 24 h; hit rate 2.8% among 320,000; AID 485297, 2010; Potency, µM (titrated, usually from 9.22 µM), hits mostly activators; note: nearly all actives have a fitted effect of over 60% in size
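Quantitative HTS format; Huh7 Rab9-luciferase reporter cells (1500/well) receive compound 2 h post-plating, incubate 24 h at 37 °C, then get luciferase reagent for 10 min before luminescence reading.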
FLuc modulator: qHTS profiling assay for firefly luciferase inhibitor/activator using purifed enzyme and Km concentrations of substrates (counterscreen for miR-21 project); purified FLuc, Km substrates, luminescence inhibition; Potency, µM (doses to about 57.5 µM), actives largely listed as inhibitors; hit rate 6.9% among 360,000; AID 588342, 2011; note: nearly all actives have a fitted effect of over 55% in size
Target sequence (P08659 whole entry, looked up): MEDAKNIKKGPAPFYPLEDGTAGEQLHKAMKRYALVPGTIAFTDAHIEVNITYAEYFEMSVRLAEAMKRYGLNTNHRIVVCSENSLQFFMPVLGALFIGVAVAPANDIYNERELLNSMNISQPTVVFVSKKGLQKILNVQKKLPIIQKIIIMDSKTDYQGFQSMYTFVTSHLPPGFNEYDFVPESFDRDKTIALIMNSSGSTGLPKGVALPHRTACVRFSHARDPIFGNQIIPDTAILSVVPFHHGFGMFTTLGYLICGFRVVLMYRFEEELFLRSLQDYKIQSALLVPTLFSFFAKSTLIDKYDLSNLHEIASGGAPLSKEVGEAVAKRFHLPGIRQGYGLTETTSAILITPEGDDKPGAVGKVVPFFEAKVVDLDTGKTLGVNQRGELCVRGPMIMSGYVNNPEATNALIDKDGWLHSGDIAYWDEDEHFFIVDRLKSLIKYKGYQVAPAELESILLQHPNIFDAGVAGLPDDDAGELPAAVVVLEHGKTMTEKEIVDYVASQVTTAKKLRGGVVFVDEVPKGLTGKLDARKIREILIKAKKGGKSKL
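Purified P. pyralis luciferase (10nM final) with 10uM D-luciferin and 10uM ATP (Km levels) in 50mM Tris acetate pH 7.5, 10mM Mg acetate, 0.01% Tween-20, 0.05% BSA; qHTS 6-point titration, ~60 µM downward; luminescence read.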
ELG1 genotox: qHTS screen for small molecules that induce genotoxicity in human embryonic kidney (HEK293T) cells expressing luciferase-tagged ELG1; Potency, µM (highest dose often 46 µM), hits mostly activators; HEK293T ELG1-luciferase reporter, luminescence, 16 h; AID 504466, 2011; hit rate 1.3% among 330,000; note: nearly all actives have a fitted effect of over 60% in size
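Screening used a luciferase reporter fused to human ELG1 in HEK293T cells. Luminescence was read on a CCD plate imager after 16 hr exposure and 30 min ONE-Glo incubation.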
SMN2 splice up: qHTS Assay for Enhancers of SMN2 Splice Variant Expression; HEK293 SMN2-luciferase splicing reporter, luminescence, 30-36 h; Potency, µM (highest dose often 46.1 µM), usual class: activators; hit rate 2.8% among 210,000; note: nearly all actives have a fitted effect of over 55% in size
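qHTS luciferase splicing reporter: luminescence rises when SMN2 exon 7 is included in transfected HEK293 cells. Compound exposure lasted 30-36 h at 37C, with 4.5 mM final sodium butyrate as control, followed by a ONE-Glo read.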
NPC1 promoter act: qHTS Assay for NPC1 Promoter Activators | Huh7 NPC1 promoter luciferase reporter, 24 h | Potency, µM (top dose mostly 9.22 µM), actives largely listed as activators | hit rate 2.4% among 320,000; note: nearly all actives have a fitted effect of over 60% in size
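Quantitative HTS used a cell-based reporter: Huh7 cells stably bearing the NPC1 promoter upstream of luciferase were treated with compounds for 24 h, and promoter activation was read as luminescence.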
Numbers stand for hits; – = inactive; ? = inconclusive; · = not tested or not shown; [ ] = dose if it differs, or a comment. Compounds with a hit are over-represented: about 7.4% of the library has one in this group of screens. Calls come from the whole dose curve; as a rule, active = well fitted curve in the direction sought with a large enough effect; inconclusive = small, poorly fitted or top-dose-only effect, or another doubt; inactive = no such curve, though single readings can be large; an effect the other way counts as inactive or inconclusive.

SMILES	Rab9 promoter act	FLuc modulator	ELG1 genotox	SMN2 splice up	NPC1 promoter act
Clc1ccc(N=C2SCCS2)cc1	–	?	–	·	–
COCCN1Cc2cccc(C(=O)Nc3ccc4c(c3)OCCO4)c2C1=O	–	21µM	?	–	–
Cc1cccc(NC(=S)NNC(=O)c2ccc3c(c2)OCO3)c1	1.78µM	4.78µM	?	12.6µM	?
CCC(=O)C(C(=O)OC)[C@H](CCc1ccccc1)NC(=O)OC (stereo partly drawn)	·	·	·	–	·
COc1ccc(OC)c(/C=N/NC(=O)c2[nH]ncc2Br)c1	–	–	–	·	–
COC(=O)[C@H](COC(C)(C)C)NC(=O)O[C@H]1C(=O)c2cc(OC)ccc2O[C@@H]1c1ccc(OC)c(Br)c1	·	·	·	–	·
COc1ccc(-c2nc3sc(CCNC(=O)c4ccco4)c(C)n3n2)cc1	·	21µM	·	·	·
COC(=O)C(C(=O)OC)[C@@H](NC(=O)OCc1ccccc1)c1ccccc1	·	·	·	–	·
O=C1CCCC/C1=C/Nc1cccc(C(F)(F)F)c1	–[1.84 µM]	?	–	–	–
COc1ccc(/C=C/C(=O)Nc2ccccc2C(F)(F)F)cc1	?	?	–	?	?
N/C(=N\OC(=O)c1ccc2c(c1)OCO2)c1ccc([N+](=O)[O-])cc1	?	?	?	–	?
c1ccc(-c2nc3cc4ccccc4cc3[nH]2)nc1	0.63µM	0.11µM	0.23µM	0.45µM	0.63µM
Cc1ccc(Cl)cc1N1CCN(C(=O)c2ccc(NC(=O)c3nsc4ccccc34)cc2)CC1	·	6µM	·	·	·
Cc1csc(NC(=O)c2ccc(N3CCCC3=O)cc2)n1	0.32µM	1.9µM	0.65µM	0.56µM	?
Cc1cc(OCC(=O)NCC2(N3CCN(C)CC3)CCCCC2)cc(C)c1Cl	·	–	·	·	·
Clc1cccc(Cl)c1/C=C/c1nc2ccccc2[nH]1	4.5µM	0.67µM	?	11µM	3.5µM
O=[N+]([O-])c1ccc(N/N=C/c2cccc(O)c2O)cc1	–	16.9µM	11.6µM	·	–
Cc1ccc(C(=O)/C=C/Nc2ccc3c(c2)OCO3)cc1	0.71µM	0.27µM	?	?	0.71µM
Cc1cccc(NC(=S)NCc2ccc3c(c2)OCO3)c1	–	–	–	–	–
O=c1oc(-c2ccc([N+](=O)[O-])cc2)nc2ccccc12	–	–	–	–	–
COc1cccc(NC(=O)c2cnn(-c3ccccc3)c2C)c1	13µM	1.5µM	1.8µM	·	?
O=C(NC1=NCCS1)c1cccc(OC(F)F)c1	1.26µM	12µM	5.8µM	11.2µM	2.24µM
COc1ccc(NC(=O)N2CCCC3(CCN(C(=O)c4csnn4)CC3)C2)cc1	·	·	·	–	·
O=S(=O)(C[C@H](O)C(Cl)(Cl)Cl)NNc1ccccc1	·	·	·	–[9.22 µM]	·
CCCc1cc(=O)n2[nH]c(NC(=O)c3ccc(C(C)(C)C)cc3)nc2n1	·	?	·	–	·
SMILES	Rab9 promoter act	FLuc modulator	ELG1 genotox	SMN2 splice up	NPC1 promoter act
CN(c1ccc(C(=O)NCCc2ccccc2)cc1)S(C)(=O)=O	0.631µM	5.36µM	1.64µM	14.1µM	1.41µM
CC1(C)CC(NC(=O)c2ccccc2F)CC(C)(C)N1	–	–	–	·	–
O=C(CNC(=O)c1ccco1)OCc1c(F)cccc1Cl	–	15.1µM	–	–	–
CCCC[C@@H](C=O)NC(=O)[C@H](CC(C)C)NC(=O)OCc1ccccc1	·	·	·	–	·
Cc1nc(N)sc1C(=O)N/N=C/c1ccccc1[N+](=O)[O-]	2µM	–	–	14.1µM	2.82µM
CCOc1ccc(-c2cc(NC(=O)c3ccccc3)c(C(=O)OC)s2)cc1	·	–	·	–	·
COc1ccccc1C(=O)NNC(=O)c1ccccc1Br	–	?	–	·	–
Nc1n[nH]c(N)c1N=Nc1ccc2c(c1)OCO2	?	12µM	–	–	?
CCS(=O)(=O)N1CCN(c2nc(-c3ccccc3)cs2)CC1	–	19µM	?	–	–
CCOC(=O)c1cc(-c2ccccc2)sc1N	?	21.3µM	–	?	–
CCOC(=O)Nc1cccc(Nc2ccccc2)c1	–	?	?	–	–
O=C(O)c1ccc(C(=O)O)c(C(=O)c2ccc(NC(=O)c3ccccc3)cc2)c1	–	19µM	–	·	–
Cc1cccc(NC(=S)NNC(=O)c2csc3c2CCC(C)C3)c1 (stereo not drawn)	?	12µM	–	–	–
Clc1ccc(-c2nnn(Cc3nc4ccccc4s3)n2)cc1	–	19µM	?	–	–
CCc1cc(C(=O)O)c(NC(=O)/C=C/c2ccc(OC)cc2)s1	2.8µM	12µM	?	·	2.5µM
COc1cc(Cl)c(C)cc1Nc1nc2ccccc2n2cnnc12	·	–	·	–	·
CCc1ccc(-c2cc(C(=O)NN3CCOCC3)c3ccccc3n2)cc1	–	4.8µM	–	–	–
CCOC(=O)c1c(NC(C)=O)c2c3c(sc2n1Cc1nc(-c2ccccc2Cl)oc1C)CCCC3	·	–	·	–	·
Cc1cccc(Cn2c(=O)n(CCc3ccccc3)c(=O)c3sc4ccccc4c32)c1	·	–	·	–	·
CCOc1ccc(CCNC(=O)c2ccc(CS(=O)Cc3ccc(Cl)cc3)o2)cc1 (stereo not drawn)	–	?	–	·	–
Clc1ccc(-c2nnc(-c3ccc(Br)o3)o2)c(Cl)c1	?	3µM	9.2µM	?	1.6µM
O=Cc1cccc(OCc2cccc3ccccc23)c1	4µM	27µM	?	·	2.8µM
COc1ccc(NC(=O)N2CCCC3(CCN(S(=O)(=O)c4ccccc4)CC3)C2)cc1	·	·	·	–	·
CCCCOc1ccc(CNC(=O)c2cc3n(n2)CCCN(Cc2ccc(C)cc2)C3=O)cc1	·	–	·	·	·
Cc1ccc(NC(=O)c2ccc3c(c2)OCCO3)cc1S(=O)(=O)Nc1cccc(Cl)c1	–	16.9µM	–	·	–
SMILES	Rab9 promoter act	FLuc modulator	ELG1 genotox	SMN2 splice up	NPC1 promoter act
CCOc1ccc2nc(NC(=O)c3ccc(OCC4CCCO4)cc3)sc2c1 (stereo not drawn)	–	2.7µM	–	?	–
CC(=O)N1CCN(C(=O)c2cccc(S(=O)(=O)N3c4ccccc4CC3C)c2)CC1 (stereo not drawn)	·	·	–	·	·
CC(C)(C)Nc1oc(-c2ccccc2)nc1-c1ccc(C(F)(F)F)cc1	·	·	·	–	·
CCn1c2ccccc2c2cc(NC(=O)COC(=O)c3ccc(NC(=O)CC#N)cc3)ccc21	–	–	23µM	·	–
CCOc1ccc(NC(=O)CNC(=O)c2nn(-c3ccc(OC)cc3)c(=O)c3ccccc23)cc1	–	–	–	·	–
COc1cc(N=Nc2c(O)c3ccccc3[nH]c2=O)c(OC)cc1N=Nc1ccccc1	–	15.1µM	–	·	–
CCOC(=O)CC1=NN(c2ccccc2)C(=O)/C1=C\c1ccc(N(C)C)cc1	–	11µM	–	–[1.84 µM]	–

Compound activity as filed in PubChem.
